# Laboratory results from ChEMBL document CHEMBL3988442, “University of Dundee, Small-Polar-MMV Screening Library” (2021).
# Among all 66,000 compounds or so, about 960 (1.5%) showed an effect of 50% or more. Many of the other results were omitted from the sample, so strong results are more common in it than they were.
# System: Trypanosoma brucei
# Assay: Trypanosoma brucei 72 hour study
# Assay type: functional, organism-based
# Parameters: scale not given: in the data most compounds retested in dose-response had high values
structure (smiles),measurement,setting,value
Cc1ccc(CN2C[C@@H]3[C@@H](C(=O)NCC(C)C)CCS(=O)(=O)[C@@H]3C2)cc1.O=C(O)C(F)(F)F,Percent Effect,"30.3 µM, […]",-11.51%
CCc1nnc2n1CCN(C(=O)CCOc1ccc(C)cc1C)C2,Percent Effect,"30 µM, 30.03 µM",-30.52%
O=C(NCc1cnn(-c2ccc(F)cc2F)c1)C1CCCO1 (stereo not given),Percent Effect,"30 µM, 30.03 µM",6.462%
CN(Cc1ccccc1)C1COC2(CCN(Cc3nccs3)CC2)C1.O=C(O)C(F)(F)F (stereo not given),Percent Effect,"30 µM, 30.03 µM",56.78%
COc1c(C)cnc(CN(C)C2CCOC3(CCOCC3)C2)c1C (stereo not given),Percent Effect,"30 µM, 30.03 µM",-25.65%
CNC(=O)[C@@H]1C[C@H]2CN(C(=O)c3ccco3)C[C@H]2N1C(C)C.O=C(O)C(F)(F)F,Percent Effect,"30.3 µM, […]",-12.88%
CCCN(CCC)c1ncc(S(=O)(=O)c2cccc(C)c2)c(N)n1,Percent Effect,"30.3 µM, […]",1.054%
CC(C)CN1CCc2c(CN(C)Cc3ccco3)cncc2C1.Cl.Cl.Cl,Percent Effect,"30.3 µM, […]",-2.843%
CCC(CC)C(CNC(=O)Nc1cnn(CCOC)c1)N(C)C (stereo not given),Percent Effect,"30.3 µM, […]",100.4%
CN1C(=O)CC[C@]12CC[C@@H](NCc1ccsc1)CC2.O=C(O)C(F)(F)F,Percent Effect,"30.3 µM, […]",8.729%
Cc1ccccc1-n1ncc(C(C)N)c1C (stereo not given),Percent Effect,"30.3 µM, […]",-16.93%
Cn1cc(CN2CCC(F)(F)C3(CCN(c4ccccn4)C3)C2)cn1.O=C(O)C(F)(F)F.O=C(O)C(F)(F)F (stereo not given),Percent Effect,"30.3 µM, […]",-14.43%
CO[C@@H]1CCN(C(=O)c2ccccn2)[C@H]1Cc1ccccc1.O=C(O)C(F)(F)F,Percent Effect,"30.3 µM, […]",3.29%
COc1ccccc1CC1CCCN(CCC(N)=O)C1 (stereo not given),Percent Effect,"30.3 µM, […]",100.1%
CCc1c(C)nc(-n2nc(C3CC3)cc2NC(C)=O)[nH]c1=O,Percent Effect,"30 µM, 30.03 µM",-1.646%
Cc1nc(C2(O)CCCNCC2)sc1CCOc1ccc(Cl)cc1.Cl (stereo not given),Percent Effect,"30.3 µM, […]",101.5%
Cl.Fc1ccc(-c2cnc(C3CCCN3)cn2)cc1 (stereo not given),Percent Effect,"30.3 µM, […]",19.97%
Cc1cc(=O)[nH]c(-n2nc(C3CC3)cc2N)n1,Percent Effect,"30 µM, 30.03 µM",-21.61%
O=C(C1CCCC1)N1C[C@@H]2CCN(c3cnccn3)C[C@@H]2C1.O=C(O)C(F)(F)F,Percent Effect,"30.3 µM, […]",-13.6%
CCCc1cc(=O)[nH]c(-n2nc(-c3cccs3)cc2N)n1,Percent Effect,"30 µM, 30.03 µM",-29.48%
Cc1sc2c(C3CCCNC3)nc(Nc3cccc(F)c3)n2c1C.Cl (stereo not given),Percent Effect,"30.3 µM, […]",100.1%
CCN(Cc1nc2c(cnn2C)c(=O)[nH]1)c1cc(C)cc(C)c1,Percent Effect,10 µM,-28.14%
same,Percent Effect,"30.3 µM, […]",-21.13%
N#Cc1ccc(N2CCCC3(CCN(c4cncnc4)C3=O)C2)nc1.O=C(O)C(F)(F)F (stereo not given),Percent Effect,"30.3 µM, […]",-13.65%
Cl.O=C(Nc1cc(C(F)(F)F)c[nH]c1=O)C1CCCCN1 (stereo not given),Percent Effect,"30 µM, 30.03 µM",4.306%
Cc1ccccc1NC(=O)CCNC(=O)c1ccoc1,Percent Effect,"30 µM, 30.03 µM",-20.37%
COc1ccccc1NC(=O)CCNC(=O)c1ccoc1,Percent Effect,"30 µM, 30.03 µM",-15.64%
Cc1ccccc1CC(=O)NCCNc1nccc(C(F)(F)F)n1,Percent Effect,"30 µM, 30.03 µM",-20.25%
CNc1ccnc(NCC(=O)Nc2cc(C)ccc2OC)n1,Percent Effect,"30 µM, 30.03 µM",42.18%
CNc1ccnc(NCCC(=O)Nc2ccccc2C)n1,Percent Effect,"30 µM, 30.03 µM",51.25%
CNc1ccnc(NCCC(=O)Nc2ccccc2OC)n1,Percent Effect,"30 µM, 30.03 µM",54.56%
CN(C)C(=O)[C@H]1C[C@H]2[C@H](CCN2Cc2ccc3c(c2)OCO3)O1.O=C(O)C(F)(F)F,Percent Effect,"30 µM, 30.03 µM",17.59%
Cl.N#Cc1ccc(CNCC2(c3ccccc3)CCOCC2)cc1,Percent Effect,"30.3 µM, […]",24.88%
Cc1cccc(C(=O)N2CC[C@]3(C[C@H](OCc4ccccn4)CO3)C2)c1.O=C(O)C(F)(F)F,Percent Effect,"30.3 µM, […]",-74.39%
O=C(NCc1ccccn1)[C@]12COC[C@H]1CN(Cc1ccccc1F)C2.O=C(O)C(F)(F)F.O=C(O)C(F)(F)F,Percent Effect,"30.3 µM, […]",-30.47%
Cc1nc(CN2CC3(CCN(c4ncccn4)C3)CC2=O)cs1.O=C(O)C(F)(F)F (stereo not given),Percent Effect,"30 µM, 30.03 µM",-28.21%
COCCNC(=O)CCn1ncc2c(Cl)cccc21,Percent Effect,"30.3 µM, […]",-10.63%
CN1CCN(c2ccccc2NC(=O)NCCc2ccc(O)cc2)CC1,Percent Effect,"30.3 µM, […]",8.397%
CN1CCN(c2ccccc2NC(=O)NCC[S+](C)[O-])CC1 (stereo not given),Percent Effect,"30.3 µM, […]",11.12%
CN1CCN(c2ccccc2NC(=O)NCCc2ccccc2)CC1,Percent Effect,"30.3 µM, […]",100.1%
O=C(O)C(F)(F)F.O=C1[C@@H]2CCN(Cc3ccoc3)C[C@@H]2OCCN1c1ccccc1,Percent Effect,"30 µM, 30.03 µM",19.86%
O=C1CCCN1Cc1nnc(SCc2ccc3c(c2)CCC3)o1,Percent Effect,"30 µM, 30.03 µM",47.68%
CC(C)Oc1ccc(CSc2nnc(CN3CCCC3=O)o2)cc1,Percent Effect,"30 µM, 30.03 µM",72.7%
CC(C)c1cccc(CSc2nnc(CN3CCCC3=O)o2)n1,Percent Effect,"30 µM, 30.03 µM",-4.842%
O=C(Cc1ccccn1)N1CC[C@]2(C[C@@H](Oc3ncccc3F)CO2)C1.O=C(O)C(F)(F)F.O=C(O)C(F)(F)F,Percent Effect,"30 µM, 30.03 µM",-12.46%
CN(CCCn1cnc2c(N)ncnc21)Cc1ccccc1,Percent Effect,"30 µM, 30.03 µM",-6.688%
CNC(=O)c1cc2c(nc1N(C)C)CCN(c1ncc(F)cn1)CC2.O=C(O)C(F)(F)F,Percent Effect,"30.3 µM, […]",-8.544%
OCC1CCCN1c1cc(NCCc2ccsc2)ncn1 (stereo not given),Percent Effect,"30 µM, 30.03 µM",6.798%
Cc1cc(NC(=O)NCCO)nn1-c1ccc(Cl)cc1Cl,Percent Effect,"30 µM, 30.03 µM",-0.9538%
O=C(CN1C(=O)CC2(CCCC2)C1=O)NCCc1nccs1,Percent Effect,"30 µM, 30.03 µM",-3.261%
COc1ccc(CCN2CCCC(CN(C)Cc3[nH]cnc3C)C2)cc1 (stereo not given),Percent Effect,"30 µM, 30.03 µM",11.78%
Cc1nc[nH]c1CN(C)CC1CCCN(CCc2ccc(Cl)cc2)C1 (stereo not given),Percent Effect,"30 µM, 30.03 µM",61.25%
CN(Cc1cccc(O)c1)CC1CCCN(CCc2ccc(Cl)cc2)C1 (stereo not given),Percent Effect,"30 µM, 30.03 µM",55.85%
CN(Cc1ccncc1)CC1CCCN(CCc2ccc(Cl)cc2)C1 (stereo not given),Percent Effect,"30 µM, 30.03 µM",15.49%
CN(Cc1cnc(N)nc1)CC1CCCN(CCc2ccc(Cl)cc2)C1 (stereo not given),Percent Effect,"30 µM, 30.03 µM",-6.233%
CN(Cc1ccccc1O)CC1CCCN(CCc2ccc(Cl)cc2)C1 (stereo not given),Percent Effect,"30 µM, 30.03 µM",6.545%
Cc1ccc(NC(C)(C)c2nnnn2-c2ccc(Cl)cc2)c(C)c1,Percent Effect,"30 µM, 30.03 µM",-23.29%
Cc1nc2cc(C3CCN(Cc4ccccc4F)C3)nn2c(O)c1C (stereo not given),Percent Effect,"30.3 µM, […]",14.24%
Cc1nnc([C@H]2C[C@@H]3CCN(Cc4ccc(C)o4)C[C@H]3O2)[nH]1.O=C(O)C(F)(F)F,Percent Effect,"30 µM, 30.03 µM",-11.08%
COc1cc2c(cc1CN1CCn3c(CO)nnc3C1)CCC2.O=C(O)CC(O)(CC(=O)O)C(=O)O,Percent Effect,"30.3 µM, […]",-66.2%
